# Test results reported in the supplement of paper PMC11417369.
# The full ranking holds about 25,000 sequences; the median of “ln(normalized median fluorescence intensity)” is about 6.7, and the highest 2% start at about 10. The sample holds the highest values, similar sequences and a random draw of the others, so the mix is not that of the screen.
# Test system: PfHDP1 homeodomain (GST-tagged)
# Assay: gcPBM binding intensity (ln(normalized median fluorescence intensity)); higher = stronger DNA binding
# Method in brief: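 An Agilent 4 × 180k array carrying primer-extended double-stranded 36-bp intergenic genomic probes and negative controls received GST-tagged P. falciparum DNA-binding domains expressed in E. coli, about 25 μg on average, for 1 h. The binding buffer contained 1× PBS, 1% milk, 0.2 mg/ml BSA, 0.5% salmon testes DNA and 0.03% Triton X-100. Binding intensity is the top Masliner-normalised natural-log median intensity across replicate spots of either probe orientation, read after Alexa488 anti-GST antibody staining and a 488 nm scan.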
row,Sequence,gcPBM binding intensity (ln)
1,TAAAAAATTAATAAAGTGCATAAATATTACAATATT,7.68
2,AAAAAAAAAATATACACACACATATATATATATATA [CACACA_site3404],9.35
3,AATGTATATATGTAATGTACATATATAATGTATATA [XGTACX_site6510],6.6
4,TTTGAATATTCATATGCACACAAATTAATATACATA [CACACA_site8040],9.99
5,TTATTTATTTTTATATGTACACAAAAAAAAAAAAAA [XGTACX_site1459],6.53
6,TTATAAAAGAAAAAAAAAAAAAAAAAAAAAAAAAAA [CACACA_negctrl_site1006],6.11
7,AAAAAATATACATATACACACATATGTATATATAAT [CACACA_site8676],6.34
8,ATGTAGAAGTAATGCACACATATGTATATATATATA [CACACA_site2494],10.5
9,TTTACATTTATGTGCACACATTCCATTTGAAAGTAA [CACACA_site1953],10.9
10,TTAATTATATTATGCACACACAATTGGAAAAAAAAT [CACACA_site1958],10.2
11,CTAAATTGTTAATAGAGTACATTTGTATAATATAAG [XGTACX_site594],6.44
12,ATAAATTTTTTATGAACACACAAATACACCCACTCA [CACACA_site5465],7.07
13,TATACATATGTATGCACACATACATACCCATATAAT [CACACA_site5842],9.42
14,TGCTGTATATTTTTCTGTACACATTTATATATTCCA [XGTACX_site6244],6.65
15,ACAGGAAAAAACAATTGTACATGTATATATATATAT [XGTACX_site7677],9.16
16,TTGTATTGTATATGCACACATAGAACACTTTTTTTT [CACACA_site4133],8.44
17,TCAATTAGACGAAAATGTACATATGTATATATTTTT [XGTACX_site5027],6.25
18,AATATACGAAATTGTGCACACATATATTTATGTATG [CACACA_site1510],10.8
19,TTTTTATTGCAATACTTATATTTTTTTATGATTAAA [TGCATGCA_negctrl_site147],10.1
20,TATAATATAATTAAAAGTACTTAAAAAAGAATGAAA [XGTACX_site1157],6.99

row,Sequence,gcPBM binding intensity (ln)
1,ATTATATATAAGAAGAGTACTGAATATGTGCAATAT [XGTACX_site4471],11.2
2,TATGTATGTTAGTGTGCACACATAAATATTATATAT [CACACA_site9121],11.1
3,TTTGTTTTATCTTATATGCACACGATAAAAAAAAAA [CACACA_site2673],9.69
4,TATATATATATATATACACACATATACATATTGTTT [CACACA_site3499],9.37
5,TGGGAAAAAATATATGCACACCCCCCAAAAAAAAAA [CACACA_site8696],10.6
6,TTATAAAAATAATATCGTACAAATGACATAGATGAA [XGTACX_site2570],6.6
7,TGAAATTTGTTATATGCATGTAAAATATTACGACGA [TGCATGCA_site201],6.59
8,AATCATATTAGTATGGTGCAACATATATAAATATAT,11
9,TTTTTGTTATTATGTGTGCACATATATATATATATA,10.4
10,AATGTATATTATTGCACACATATATAAAATTATGCT [CACACA_site1096],10.5
11,TTAATTTTATTTTTTTGTACACATAAATATTATAAA [XGTACX_site4680],6.62
12,TAATAATCAAACTATACACACATAAATAAATATATA [CACACA_site156],6.52
13,CAAAACAAAGTTGCCGCACACAGATACGCACCCAAG [CACACA_site3455],7.09
14,TTTATATTATTATATCTTATTAATTATTTATCATTT [TGCATGCA_negctrl_site73],6.23
15,GCACACATATAATTAAACATATATTTGTATTATTTT [GTGCAC_negctrl_site327],6.5
16,CACTTAAAAAAAATACGTACACATATATATATATAT [XGTACX_site2054],9.39
17,AATTTTTTTTTTTTGTTGCACTTTTAGAGTTTTAAT [GTGCAC_site9519],7.37
18,AAATATTTATAAATTGCACACAAATAATAACATTAT [CACACA_site8737],10.2
19,CTTGTCATTTTGCACACACACATGTATAGGTTATTA [CACACA_site7431],10.9
20,CTTTTTTTTTTTTTTGCACACACATATATAAATATA [CACACA_site3950],10.6

row,Sequence,gcPBM binding intensity (ln)
1,CATATATATTTTATATGTACATATATATTTTATATA [XGTACX_site8665],6.35
2,ATATATATATAGTGCACACATATAAAATATATATAA [CACACA_site2745],10.8
3,AATATTAACAATCGCACACATATTATTTTTCCAAAA [CACACA_site4982],7.13
4,TTCTTTTCAGAAGGAAAGAATTATAACATATCATAA [XGTACX_negctrl_site548],6.13
5,TATATTTAGAATACAATCTTAAAGTTGAAATAAAAT [CACACA_negctrl_site1292],6.03
6,ATATTACCCATATATGCACACATTGTAGTTATTTAT [CACACA_site2636],9.18
7,TGCATAAATTTATGCACACATAAAAAAAAAAAAAAA [CACACA_site2923],10.4
8,GTATATTAATAAACATGTACACAATTTATTTATATT [XGTACX_site1012],6.6
9,TTTTTTTTGTTCATTGTGCACATTGCTTGCATGGAA [GTGCAC_site9693],10.8
10,TATATCCACATTTTTAGTACTTAAAAATAAATAAAC [XGTACX_site3826],6.62
11,TATATATATTTCCAGTGTACTTATTTTTTAATCAAT [XGTACX_site8220],6.7
12,TATATATATATATTCACACATAAAAATAAAATAAAA [CACACA_site4774],8.8
13,AGTAGTCTGGAGAAGAGTACACAGTATCTGGTAACA [XGTACX_site2032],6.02
14,TTTTATTTCTTTGCACCATTTTAAATACAAACAAAT [CACACA_negctrl_site1553],11
15,TATAATAAATCATATGCATGTTGAAAAAAAAAAAAA [TGCATGCA_site923],6.46
16,TCTAGGAAAAATTATAGTACACAAAAATATATATAT [XGTACX_site4136],7.95
17,TAAATATGCTCACAGATGCACTAACACATTTTTATA [GTGCAC_site9997],10.4
18,TTCAAAACTTAAAATCGTACAAGACAATTATTATAT [XGTACX_site6626],6.32
19,ATGCTTTTATGCACACGTACAAAAATATTATATAAT [XGTACX_site5589],10.9
